Most compounds without a hit are left out; they make up all but 3.1% or so of the library.
p53ts 39C kill: p53ts cell cytotoxicity, nonpermissive temperature; H1299-p53A138V viability at 39C, ATP luminescence, 24 h; 130,000 compounds, 1.5% hits; Potency, µM (top dose mostly 46.1 µM), for the others: at the top dose activity change, negative = cell killing, hits mostly cytotoxic; also: % is scaled to controls: 0 for no effect and ±100 for the full control effect; nearly all actives have a fitted effect of over 55% in size
Peg3 imprint: induces erasure of genomic imprints in mouse ES cells | mouse ES Peg3-LacZ reporter, beta-gal luminescence, 40 h | 110,000 compounds, 0.02% hits | AID 1948 | Potency, µM (series often up to 60.7 µM), for inactives: top-dose activity change, positive = activation, hits mostly activators
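Imprint erasure is scored as LacZ activity from the silenced maternal Peg3 allele in feeder-free female ES cells cultured 40 h with LIF. Luminescence is normalized to in-plate negative controls and fitted to the Hill equation.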
TSHR agonist: activates the human thyroid stimulating hormone receptor | P16473 | HEK293-CNG-TSHR cells (CNG channel as cAMP sensor), membrane potential dye, cAMP | Potency, µM (titrated, usually from 57.1 µM), without a hit: at the top dose activation, most hits filed as activators | 73,000 compounds, 0.48% hits; active = well fitted activation curve with a large enough effect in the main read-out, with a control signal flat, not every such curve was filed as active; inconclusive = small, poorly fitted or top-dose-only effect, or a change in a side signal; inactive = no such curve, though single readings can be large or run the other way; % of control where 0% means no effect;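 also: the control signal comes from parental cells without the receptor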
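cAMP rise detected as CNG-channel membrane depolarization by fluorescent dye (emission 590 nm), 30 min after compound, following 60 min dye loading containing 100 uM RO 20-1724 at room temperature. Cells: TSHR/CNG HEK 293, with parental CNG HEK 293 as control.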
HEK293 cAMP ctrl: counter-screen for TSHR agonists: cAMP increase in parental HEK293. Potency, µM (top dose mostly 57.1 µM), for the others: at the top dose activation, most hits filed as activators. parental HEK293 CNG cAMP sensor, membrane potential fluorescence. 73,000 compounds, 2.5% hits. AID 938; also: % of control where 0% means no effect; nearly all actives have a fitted effect of over 55% in size
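Parental HEK 293 cells stably expressing a modified CNG channel (no TSHR) report cAMP rise as membrane depolarization. Membrane potential dye with 100 uM RO 20-1724 was loaded for 60 min at room temperature, then compound added for 30 min; fluorescence read at 590 nm.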
IkB signaling: IkB pathway inhibition in ABC-DLBCL cells. ABC-DLBCL IkBa-CBG/CBR dual luciferase ratio, 4 h; response scale: scaled: untreated 0%, proteasome inhibitor 100%. Potency, µM (series often up to 57.1 µM), without a hit: top-dose IkBa stabilization activation. 110,000 compounds, 0.04% hits. AID 445; active = well fitted curve in the direction sought with a large enough effect in the signal ratio, not every such curve was filed as active; inconclusive = small, poorly fitted or top-dose-only effect, or a change in a side signal; the % refers to the signal ratio;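 also: the direction sought is a rising ratio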
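Luminescence ratio of IκBα-fused green versus native red beetle luciferase in OCI-Ly3 cells, 4 h post-doxycycline with compound; red signal alone, scaled from basal (0%) to zero light (-100%), flagged nonspecific or cytotoxic effects.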
p53ts 32C kill: kills p53ts cells at the permissive temperature; H1299-p53A138V at 32C, ATP luminescence viability, 24 h; Potency, µM (titrated, usually from 46.1 µM), for the others: at the highest dose activity change, negative = cytotoxicity, most hits filed as cytotoxic; 130,000 compounds, 0.93% hits; AID 924;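 also: 0% = DMSO and -100% = full killing by reference compound; nearly all actives have a fitted effect of over 55% in size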
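H1299-p53 A138V cells (temperature-sensitive p53) exposed 24 h to up to 46 uM compound at 32C, where p53 is wild-type in conformation. Viability read as ATP luminescence and normalised to DMSO and 100 uM tamoxifen. AC50 fitted with the Hill equation.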
* = called active by the depositor; ? = inconclusive; . = not tested or not shown; ! = a repeat was not active; [ ] = remark or other dose. Unless noted, calls follow the shape of the dose curve; as a rule, active = well fitted curve in the direction sought with a large enough effect; inconclusive = small, poorly fitted or top-dose-only effect, or another doubt; inactive = no such curve, though single readings can be large; an effect the other way counts as inactive or inconclusive. Potency is read from the fitted curve at half-maximal effect.

SMILES | p53ts 39C kill | Peg3 imprint | TSHR agonist | HEK293 cAMP ctrl | IkB signaling | p53ts 32C kill
COc1ccc(NC(=O)N(C(C)C)C2CCN(C(C)=O)CC2)c(OC)c1 | ? | -11.4%[10.9 µM] | . | . | ? | -3.7%
COc1cccc(/C=N/n2c(-c3ccco3)nc3ccccc3c2=O)c1 | -10.8% | . | ? | 15.8µM* | 7.3% | ?
CCc1nn2cc(-c3ccccc3)nc2s1 | 15.8µM* | -91.3% | -4.3% | -2.9% | ? | 10µM*
CCOC(=O)Nc1nnc(-c2ccccc2OC)s1 | -7.9% | 0.4% | 4.5% | -0.9% | -2.0% | -10.6%
CCCCNc1c(C(=O)OCC)c(C)nc2c1cnn2CC | 15.8µM*! | -15.4% | -0.2%[25.6 µM] | 22.4% | ? | 36.7%
Cc1ccc(Nc2nnc(SCC(=O)Nc3cccc(S(=O)(=O)N4CCCCC4)c3)s2)cc1 | 11.2µM* | . | . | . | . | -19.7%
Cc1cnc(NC(=O)COc2ccccc2Cl)s1 | 5.01µM* | -82.8% | -12.4% | 2.1% | 0.3% | 3.98µM*
Cn1c(Sc2ccc(-c3cccnc3)n2C)ccc1-c1cccnc1 | 3.8%[9.22 µM] | -13.2%[10.9 µM] | -4.9%[11.4 µM] | -12.2%[11.4 µM] | ? | 2.1%[9.22 µM]
Cc1ccc(OCc2nc(-c3ccccn3)no2)c(Br)c1 | ? | -69.4% | 5.8% | 16.1% | 0.1% | 10µM*
O=C(/C=C/c1ccc(O)cc1)c1cccs1 | ? | -91.9% | . | . | . | 31.6µM*
COc1nc(-c2ccccc2)ccc1-c1noc(COc2ccccc2)n1 | 4.2% | -10.6% | ? | 31.6µM* | 2.0% | -4.0%
CSc1nc2c(sc3ccccc32)c(=O)n1Cc1ccc(C)cc1 | -16.5% | -14.8%[10.9 µM] | . | . | ? | -6.1%
Cc1cc(NC(=O)C2CCN(S(=O)(=O)c3ccc4[nH]c(=O)oc4c3)CC2)ccc1Br | -1.6% | -2.5%[10.9 µM] | . | . | 0.8% | 32.0%
Cn1c(C(=O)NCc2ccc3c(c2)OCO3)cc2sccc21 | -26.5% | -10.7% | ? | ? | 1.9% | -13.2%
CCC1Oc2ccc(C)cc2N(CC(=O)N2CCN(c3ccccc3OC)CC2)C1=O (stereo not drawn) | -26.9% | 28.8%[10.9 µM] | . | . | ? | -0.2%
Oc1c(CN2CCCCC2)cc(Br)c2cccnc12 | 10µM* | -26.9% | 6.1% | 8.0% | ? | -23.0%
CCOc1ccccc1-c1noc(CSc2nnc(-c3ccccc3)n2-c2cccc(C)c2)n1 | -14.9% | 13.0%[10.9 µM] | . | . | ? | 20.3%
CC1(C)Cc2ccccc2-c2nnc(SCC(=O)Nc3nc4ccccc4s3)n21 | -17.7% | -3.7% | ? | 5.01µM* | 2.7% | -0.9%
Cc1ccc(OCC(=O)N(Cc2ccco2)c2ccccn2)cc1 | -3.0% | 5.1%[10.9 µM] | . | . | -1.1% | -12.3%
O=C(NC1CCCCC1)c1ccc(CSc2nc3cccnc3n2Cc2cccc(F)c2)cc1 | . | . | . | . | . | -1.6%
COCCn1c(SCC(=O)c2ccc(OC)cc2)nc2cc(C(=O)NC3CCCC3)ccc2c1=O | -7.6% | 2.3%[10.9 µM] | . | . | 0.2% | 10.5%
COCc1nn2cc(-c3ccc(C)cc3)nc2s1 | 12.6µM* | -24.3%[10.9 µM] | . | . | 15.3% | 10µM*
Cc1cc(C=C2C(=O)CCCC2=O)c(C)n1-c1ccccc1 | 3.5% | . | . | . | . | ?
CSc1cccc(-n2nnc(-c3nsc(NC(=O)c4cccs4)n3)c2C)c1 | 12.6µM* | -36.2%[10.9 µM] | . | . | -3.0% | 0.8%
